# High-throughput results from PubChem.
# Sampled rows, rich in hits. Any-hit rate of the full collection: about 3.7%.
# BoNT A protease: inhibitors of Botulinum neurotoxin A light chain protease; multiplex microsphere protease substrate cleavage, flow cytometry; hit rate 0.17% among 360,000; inhibition, % at 10 µM; also: plate controls were buffer without enzyme for full effect and enzyme alone for no effect
# BJeLR lethal: BJeLR cell viability loss; BJeLR (HRASV12) viability, CellTiter-Glo ATP luminescence, 48 h; AID 1554; hit rate 0.17% among 300,000; inhibition, % (test concentration not listed); in the data active = inhibition above about 50%; inconclusive = no clear call, values can overlap the other calls
# Vc quorum ag: inducers of Vibrio cholerae quorum light production without autoinducers. V. cholerae BH1578 lux reporter, luminescence, 6 h. activation, % at 18.7 µM. hit rate 0.16% among 350,000. AID 588436; in the data active = activation mostly above about 9.7%, no sharp cut-off; inconclusive = no clear call, values can overlap the other calls; inactive = mostly below about 3.7%
# BoNT-F LC inh: BoNT F light chain protease inhibition; Multiplex microsphere protease cleavage assay, flow cytometry; inhibition, % at 10 µM; hit rate 0.22% among 360,000; in the data active = inhibition above about 35%, passing the limit was not always enough; inconclusive = no clear call, values can overlap the other calls; also: plate controls were buffer without enzyme for full effect and enzyme alone for no effect
# Anthrax LF prot: blocks Bacillus anthracis lethal factor protease. hit rate 0.12% among 360,000. multiplex microsphere protease cleavage assay, LF. inhibition, % at 10 µM; also: plate controls were buffer without enzyme for full effect and enzyme alone for no effect
# Autofluor counter: compound fluorescence in toxin protease inhibitor counterscreen | compound autofluorescence counterscreen, microsphere flow cytometry; hits give high values | fluorescence intensity (test concentration not listed) | hit rate 3.1% among 360,000 | AID 624483; in the data active = fluorescence intensity above about 16000; inconclusive = no clear call, values can overlap the other calls
# * marks the source's active call; other numbers are inactive results; i = inactive; ? = inconclusive; / = no result shown. Rule as the data show it, unless noted: active = inhibition above about 30%; inconclusive = no clear call, values can overlap the other calls; inactive = below that.
SMILES,BoNT A protease,BJeLR lethal,Vc quorum ag,BoNT-F LC inh,Anthrax LF prot,Autofluor counter
Cc1[nH]c2ccccc2c1C(=O)C(=O)NCc1nnnn1-c1ccc(F)cc1,0,/,i,-4,0,2958
C=CCn1c(SCC(=O)Nc2ccccc2OC)nnc1-c1ccccn1,-1,0,-6,-1,-1,16901*
CC1CN(C(=O)c2cc3c(=O)n4ccccc4nc3s2)CC(C)O1 (stereo not given),0,7,i,0,-1,16544*
CCc1nc2ccc(C(=O)N(C)Cc3ccccc3)cn2c1N(C)Cc1ccc(OC)cc1,-1,/,-1,-13,0,3092
O=C(Nc1cnccn1)c1ccncc1,-3,-11,0,-4,-7,24053*
COc1cc(SC)ccc1C(=O)OCC(=O)NC(=O)NC(C)C,0,0,0,-4,-4,4101
O=C(c1cccc(S(=O)(=O)N2CCOCC2)c1)N1CCN(c2ncccn2)CC1,0,/,i,-3,-5,2909
O=C(C1CCN(S(=O)(=O)c2ccccc2)CC1)N1CCOCC1,?,-6,0,-2,-2,16459*
C=CCOc1ccc(CC2C(=O)N(C)C(=O)N(C)C2=O)cc1,0,0,0,0,5,8987
CCN1CCN(Cc2ccc(OCc3ccccc3)cc2)CC1,4,9,i,3,-7,20089*
Oc1cccc2ccc(Nc3ccccn3)nc12,10,-1,0,26,34*,11243
CNc1sc(C(=O)c2ccc(F)cc2)c(N)c1-c1nc2ccccc2s1,19,0,-1,8,21,18218*
O=C(NCc1cccc(C(F)(F)F)c1)c1ccc2sc(C3=C[C@@H](O)[C@@H](O)[C@@H](CO)O3)nc2c1,0,/,-1,-8,2,3644
O=S(=O)(NCCS(=O)(=O)N1CCN(c2ccc(F)cc2)CC1)c1ccccc1,0,/,0,-6,0,2948
CCOC(=O)C1(C)CCCN(C(=O)Cc2ccc3ccccc3c2)C1 (stereo not given),-1,/,0,-2,2,3572
O=C1C=CC(=O)N1CCCCCCCCCCN1C(=O)C=CC1=O,1,/,i,1,3,3370
CCN(CC)C(=O)CSc1nnc(CCNC(=O)OC(C)(C)C)o1,0,5,i,-1,0,23519*
CC(=O)c1cc2c(ccc3ccccc32)oc1=O,-2,1,i,10,5,4156
CCN1c2ccccc2NC2N=C(OC)C(c3ccccc3)C21 (stereo not given),?,-19,i,-11,0,25940*
COc1cccc(-c2nnc3sc(-c4cccs4)nn23)c1,0,/,-1,-8,4,8351
Cc1[nH]n(-c2ccccc2)c(=O)c1-c1ccc(Cl)cc1,0,0,-8,-8,-1,4665
CCOc1cccc(-c2nn3c(-c4ccco4)nnc3s2)c1,0,-5,1,2,0,23209*
Clc1cc(Cl)cc(Nc2ccccc2CN(C/C=C/c2ccc3c(c2)OCO3)Cc2ccccc2)c1,0,/,i,1,-6,3478
O=S(=O)(Cc1ccccc1)NCc1ccccn1,-1,2,-1,1,3,21025*
COC(=O)c1cc(OC)c(OC)cc1NC(=O)CSc1nnc(-c2cccnc2)n1C,-4,5,-2,-6,1,20945*
SMILES,BoNT A protease,BJeLR lethal,Vc quorum ag,BoNT-F LC inh,Anthrax LF prot,Autofluor counter
CC(C)[C@@H]1Cc2[nH]n(C)c(=O)c2[C@H](c2ccc(Cl)cc2)O1,0,/,/,-1,0,6569
COc1ccc(CNC(=O)CCCCCn2c(SCC#N)nc3cc4c(cc3c2=O)OCO4)cc1,?,7,i,0,2,19698*
Clc1ccc(CSc2nnc(-c3c[nH]c4ccccc34)o2)cc1,0,5,i,-2,-4,5865
C=CCn1c(SCc2ccc(C#N)cc2)nnc1-c1ccccc1,0,4,i,0,2,22580*
COc1ccc(C(=O)/C=C/Nc2cccc(O)c2)cc1,?,0,i,1,-12,20620*
Cc1cc(C)c(OCCN2C(=O)NC(C)(C)C2=O)c(Cl)c1,0,5,i,0,-2,22616*
CC(C)=CCSc1nnc([C@@H](N)Cc2c[nH]c3ccccc23)o1,-1,4,-4,-10,-5,7689
CCOC(=O)[C@]12CCC=C1N(Cc1cccc3ccccc13)C(=O)[C@H](CC(=O)N1CCN(C(=O)c3ccco3)CC1)C2,0,/,/,9,-9,3982
CCc1nc2ccc(C(=O)Nc3ccc(NC(C)=O)cc3)cn2c1N(C)CCCc1ccccc1,0,/,i,-5,-11,3883
CCOc1ccc(-c2nn(-c3ccccc3)cc2/C=C2\SC(=S)N(Cc3ccco3)C2=O)cc1,37*,-2,0,6,14,2009
COc1c(C)cc(S(=O)(=O)N2CCCC2)c(C)c1C,-2,-8,0,-5,-2,17139*
S=C1SCN(Cc2ccccn2)CN1Cc1ccco1,1,0,i,-3,2,16488*
C=CCn1c(SCC(=O)N2CCCC2)nc2cc(C(=O)NCC3CCCO3)ccc2c1=O (stereo not given),1,5,-1,3,-2,16153*
CCCNC(=O)CN1C(=O)c2ccccc2Sc2ncccc21,2,8,-1,-1,30*,3990
CCC1=NN2C(=N)/C(=C\c3ccc(OCCOc4ccc(NC(C)=O)cc4)cc3)C(=O)N=C2S1,3,-10,i,16,51*,3515
O=C1c2ccccc2C(=O)N1OCc1ccccc1,0,3,0,1,-2,9173
CCC(CO)Nc1ccn2nc(-c3cccc(Cl)c3)cc2n1 (stereo not given),0,/,-1,-2,3,3919
CC(C)CC1C(=O)N(Cc2cn(CC3CCCCC3)nn2)CCS(=O)(=O)N1Cc1ccc(-c2ccncc2)cc1 (stereo not given),0,/,0,-4,-4,2829
C[C@H](CO)N1C[C@H](C)[C@@H](CN(C)Cc2ccc(C(=O)O)cc2)Oc2ncc(-c3ccc(C(=O)N(C)C)cc3)cc2C1=O,0,/,0,-9,-5,2837
COC(=O)c1ccc(N2C(c3ccsc3)=Cc3cc4c(cc3C2CC(=O)c2ccco2)OCO4)cc1 (stereo not given),1,/,/,-6,-5,6069
COc1ccc(-c2nc3n(c(=O)c2C#N)CCS3)cc1,-1,-4,i,-6,-4,4152
O=C(CN1C(=O)c2ccccc2C1=O)OC(C(=O)c1ccc(Cl)cc1)c1ccccc1 (stereo not given),-4,7,0,-6,-1,21488*
CCn1c(COc2ccc3c(c2)CCCC3)nnc1SCC(=O)Nc1nccs1,0,5,0,1,-2,20125*
COc1cc(-c2cn[nH]c2N)cc(OC)c1OC,?,0,5,-5,1,21444*
Cc1cccc(/C(N)=N/OC(=O)Cc2cccs2)c1,2,1,i,4,-2,19950*
